40 compounds from PubChem BioAssay (Tox21) can be followed below.

Inconclusive results are not listed. Calls of active or inactive are those of the source. Calls follow the shape of the dose curve; as a rule, active = well fitted cell-killing curve with a large enough effect in the repeat runs; inconclusive = weak or mixed curves; inactive = no such curve, though single readings can be large or run the other way.

The assay in a line: qHTS assay to identify small molecule antagonists of the peroxisome proliferator-activated receptor delta (PPARd) signaling pathway - cell viability counter screen (AID 743213). Also: nearly all actives have a fitted effect of over 50% in size. As to conditions: PPARd-bla HEK293H viability, CellTiter-Glo luminescence, 17 h; series mostly up to 62 µM. The text has this: U.S. Tox21 Program National Center for Advancing Translational Sciences [NCATS] NIH Chemical Genomics Center [NCGC] U.S. Environmental Protection Agency [EPA] National Institutes of Environmental Health Sciences [NIEHS] National Toxicology Program [NTP] U.S. Food and Drug Administration [FDA] Tox21 Assay Overview: The peroxisome proliferator-activated receptors (PPARs) are lipid-activated transcription factors of the nuclear receptor superfamily with three distinct subtypes namely PPAR alpha, PPAR delta (PPARd) and PPAR gamma. All these subtypes heterodimerizes with Retinoid X receptor (RXR) and have different physiological functions. […] To identify the compounds that inhibit PPAR-delta signaling, GeneBLAzer PPAR delta UAS-bla HEK293H cell line (Invitrogen, Carlsbad, CA, USA) containing a beta-lactamase reporter gene under the control of an Upstream Activator Sequence (UAS) was used to screen the Tox21 compound library. The cytotoxicity of the Tox21 compound library against the PPARd-bla cell line was tested in parallel by measuring the cell viability using CellTiter-Glo assay (Promega, Madison, WI) in the same wells.
Tox21 Assay Protocol Summary: PPARd-bla cells were dispensed at 3000 cells/5uL/well in 1536-well black wall/clear bottom plates using a Multidrop Combi (Thermo Fisher Scientific, Waltham, MA) dispenser. After the assay plates were incubated at 37 C and 5% CO2 for 5 h, 23 nL of compounds dissolved in DMSO, positive controls or DMSO only was transferred to the assay plate by a Pintool station (Kalypsys, San Diego, CA), followed by addition of 1ul L165041 (300 nM, final concentration in the wells). The assay plates were incubated at 37 C for 17 h, and then 1 uL of LiveBLAzerTM B/G FRET substrate was added using a Bioraptr Flying Reagent Dispenser (FRD) workstation (Beckman Coulter, Indianapolis, IN, USA). The assay plates were incubated at room temperature for 2 h and fluorescence intensity was measured by an Envision plate reader (PerkinElmer, Shelton, CT). For cell viability readout that measures cytotoxicity, 3 ul/well of CellTiter-Glo reagent was added into the assay plates using a Bioraptr FRD. After 30 min incubation at room temperature, the luminescence intensity in the plates was measured using a ViewLux plate reader (PerkinElmer).
(qHTS replaces the single test concentration by a dilution series.)
For `Cc1ccc(S(=O)(=O)O)c(C)c1`, the outcome was inactive.
For `ClCCCl` the value was “inactive”; for `CCOC(=O)CC(=O)c1ccccc1`, “inactive”; for `CC(=C(CCOC(=O)C(C)C)SSC(CCOC(=O)C(C)C)=C(C)N(C=O)Cc1cnc(C)nc1N)N(C=O)Cc1cnc(C)nc1N`, “inactive”.
For the compound `N[C@@H](CCC(=O)Nc1ccc([N+](=O)[O-])cc1)C(=O)O`, the compound was called inactive.
Take `CCCCOC(=O)c1ccccc1`: the compound was called inactive.
Regarding `CCOCCOC(=O)/C=C/c1ccc(OC)cc1`, the call was inactive.
Consider `C=C(C)C(=O)OCC(C)(C)COC(=O)C(=C)C`, for which the compound was called inactive.
For `CC[C@H](C)C(=O)O[C@H]1C[C@H](O)C=C2C=C[C@H](C)[C@H](CC[C@@H](O)C[C@@H](O)CC(=O)O)[C@H]21` the value was “inactive”.
As to `CC(=O)Nc1ccc(S(=O)(=O)Nc2ccc([N+](=O)[O-])cc2)cc1`, the compound was classed as inactive.
Consider `Cc1cc2cc3c(C)cc(=O)oc3c(C)c2o1`, for which the compound was called inactive.
Turning to `O=S(=O)(O)c1ccc2cc(O)c(S(=O)(=O)O)cc2c1`, the result was inactive.
Take `NCCN1CCOCC1`: the compound was called inactive.
Take `CC(C(=O)O)c1ccc2c(c1)CC(=O)c1ccccc1S2` (stereo not given): the compound was classed as inactive.
As to `CC1(C)S[C@@H]2[C@H](N=CN3CCCCCC3)C(=O)N2[C@H]1C(=O)O`, the call was inactive.
Turning to `Cc1c(I)c(=O)n(-c2ccccc2)n1C`, the result was inactive.
As to `CCN1CCc2nc(N)oc2CC1`, the call was inactive.
Next, `O=C1O[C@@H]2[C@@H](O)[C@H](O)O[C@@H]2[C@H]1O`: “inactive”; `C=CCCCCCCCCCCCC`: “inactive”.
For `CCCCCCCCCC(C)=O`, the compound was classed as inactive.
On to `CC(C)(C)OC(=O)c1ccc(O)cc1`, for which the outcome was inactive.
In the case of `Nc1nnc(-c2cccc(Cl)c2Cl)c(N)n1`, the result was inactive.
As for `CCCCCCOC(=O)CC`, the result was inactive.
As for `CN1C(C)(C)CCCC1(C)C`, the compound was called inactive.
As for `COc1ccc(Br)c(C)c1`, the compound was called inactive.
With `Cc1cc(Cl)c(C)cc1Cl`, the call was inactive.
Next, `Cc1cccc(C)c1OCC(C)N` (stereo not given): “inactive”.
`CCCCCCN`: the compound was classed as inactive.
For the compound `COc1ccc(-c2cc(=O)c3c(O)cc(O[C@@H]4O[C@H](CO[C@@H]5O[C@@H](C)[C@H](O)[C@@H](O)[C@H]5O)[C@@H](O)[C@H](O)[C@H]4O)cc3o2)cc1O`, the outcome was inactive.
As to `Nc1ccc(S(=O)(=O)Nc2ccc(Cl)nn2)cc1`, the compound was classed as inactive.
For the compound `CCOc1cc(NC(C)=O)ccc1C(=O)OC`, the call was inactive.
Take `CCN(CC)CC(=O)Nc1c(C)cccc1C`: the outcome was inactive.
On to `CC/C=C\CC1=C(C)CCC1=O`, for which the result was inactive.
For the compound `CCCCC(CC)COCCO` (stereo not given), the call was inactive.
As for `CC(CN)CC(C)(C)CCN` (stereo not given), the outcome was inactive.
Take `Cc1nc2n(c(=O)c1CCN1CCC(c3noc4cc(F)ccc34)CC1)CCC[C@H]2O`: the call was inactive.
For `Oc1ccccc1-c1nnco1` the value was “inactive”.
Turning to `C[C@H](CCC(=O)O)[C@H]1CC[C@H]2[C@@H]3C(=O)C[C@@H]4CC(=O)CC[C@]4(C)[C@H]3CC(=O)[C@]12C`, the call was inactive.
Turning to `C=C(C)C(=O)OCc1ccccc1`, the call was inactive.
Turning to `CC(=O)CCCCn1c(=O)c2c(ncn2C)n(C)c1=O`, the call was inactive.
